# Compounds with a hit are over-represented: about 10% of the library has one in this group of screens.
# GLS inhibitor – qHTS for Inhibitors of Glutaminase (GLS); Glutaminase kidney isoform, mitochondrial (Homo sapiens), O94925; GLS enzymatic activity, qHTS titration; Potency, µM (series often up to 45.5 µM), most hits filed as inhibitors; 410,000 tested, 0.21% active; AID 624170, 2012
#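 Coupled fluorescence readout: glutamate oxidase/HRP/Amplex Red detect glutamate formed by hKGA from L-glutamine (1 mM solution added). Buffer 45 mM KH2PO4 pH 8.2, 0.02% Tween-20; reads at t0 and 30 min RT.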
# HP1b chromo inh – HTS for Inhibitors of HP1-beta Chromodomain Interactions with Methylated Histone Tails | Chromobox protein homolog 1 (Homo sapiens), P83916 | 390,000 tested, 0.56% active | AlphaScreen HP1-beta / biotin-H3K9me3 peptide binding | Potency, µM (series often up to 114 µM), actives largely listed as inhibitors; note: nearly all actives have a fitted effect of over 70% in size
#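 AlphaScreen: HP1-beta (50 nM) preformed 30 min with biotin-H3(1-18)K9me3 peptide (50 nM) in PBS pH 7.4, 0.01% Tween-20. Compound added for 30 min at RT, then streptavidin donor/nickel chelate acceptor beads (10 ug/mL) for 30 min.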
# G9a block – qHTS Assay for Inhibitors of Histone Lysine Methyltransferase G9a | 350,000 tested, 8.8% active | Potency, µM (top dose mostly 102 µM), actives largely listed as inhibitors | G9a H3K9 monomethylation, AlphaScreen, 2 h; note: nearly all actives have a fitted effect of over 75% in size
#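 Signal arises when biotinylated H3K9 peptide, once monomethylated, bridges streptavidin donor and antibody-captured acceptor beads. Enzyme at 20 nM was preincubated 15 min with test compounds; peptide 500 nM and SAM 20 uM then reacted for 2 h.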
# BAZ2B inh – qHTS Assay for Inhibitors of BAZ2B | AlphaScreen BAZ2B-H3K14Ac peptide displacement | Bromodomain adjacent to zinc finger domain protein 2B (Homo sapiens), Q9UIF8 | Potency, µM (highest dose often 114 µM), actives largely listed as inhibitors | 360,000 tested, 4.4% active; note: nearly all actives have a fitted effect of over 60% in size
#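 Complex of BAZ2B and biotin-H3K14Ac (50 nM apiece) forms over 30 min at RT, then faces library compounds up to 110 uM for another 30 min; AlphaScreen beads added, 20 min dark incubation, luminescence read.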
# JMJD2A Tudor inh – qHTS Assay for Inhibitors of JMJD2A-Tudor Domain | AlphaScreen JMJD2A-Tudor / H3K4me3 peptide binding | Potency, µM (series often up to 114 µM), most hits filed as inhibitors | AID 504339, 2011 | 390,000 tested, 4.4% active; note: nearly all actives have a fitted effect of over 50% in size
# Hits are given with their value; – = inactive; ? = inconclusive; · = no result shown; ! = not confirmed by another sample; [ ] = another dose, or the depositor's remark. Calls come from the whole dose curve; as a rule, active = well fitted curve in the direction sought with a large enough effect; inconclusive = small, poorly fitted or top-dose-only effect, or another doubt; inactive = no such curve, though single readings can be large; an effect the other way counts as inactive or inconclusive.
SMILES,GLS inhibitor,HP1b chromo inh,G9a block,BAZ2B inh,JMJD2A Tudor inh
Cc1nc(C)c(-c2csc(Nc3ccc(N)cc3)n2)s1,–,?,39.8µM,28.2µM,50.1µM
CSc1nc(Cl)c(Cc2ccc(OC(C)C)cc2)c(N(C)C)n1,–,–,–,–,–
Cc1nnc(SCC(=O)N2CC(=O)Nc3ccccc32)n1-c1ccccc1,–,–,?,–,–
Cc1cc(C)c2c(CN3CCN(Cc4ccccc4)CC3)cc(=O)oc2c1C,–,–,50µM,?,?
Cc1cc(-c2nc(C)c(C(=O)NNC(=O)NC(C)C)s2)no1,–,–,–,–,–
O=C(CCc1ccccc1)NNC(=S)NC(=O)c1ccc(Cl)cc1,–,–,1.6µM,–,–
COc1ccc(Nc2ncc(C(=O)N3CCN(c4ccc(OC)cc4)CC3)c3ccccc23)cc1,–,–,18µM,–,?
CCOC(=O)c1sc2nc3c(SCCC(=O)O)cc(C(=O)c4cc(OC)ccc4O)cn3c(=O)c2c1C,5.6µM,–,11µM,35µM,14µM
S=C(c1ccc(-c2cc(Cl)ccc2Cl)o1)N1CCOCC1,–,17.8µM,8.91µM,35.5µM,?
Cc1nnc(NC(=O)CCSCCC(=O)Nc2nnc(C)s2)s1,?,–,50.1µM,50.1µM,50.1µM
CC(=O)Nc1ccc(S(=O)(=O)N2C(C)CCCC2C)cc1 (centres undefined),–,–,56µM,–,–
COc1cc(Cl)c(C)cc1NC(=O)Cn1c(NCCO)nc2ccccc21,–,–,–,–,–
CC(C)(C)c1csc(NC(=O)c2cccs2)n1,–,–,?,–,–
CCCCCOC(=O)C1[C@H]2C(=O)N(Cc3cccs3)C[C@]23C=C[C@H]1O3 (some centres undefined),–,–,–,–,–
Cc1c(Br)c(-c2n[nH]c(=S)n2Cc2ccco2)nn1C,–,–,10µM,–,?
CC(C)(C)C(=O)N1CCC(O)(CS(=O)(=O)Cc2ccc(Cl)cc2)CC1,·,–,–,–,–
Cc1cccc(OCCCN2CCOCC2)c1,–,–,–[12.7 µM],–,–
CCc1nc2ccc(C(=O)N3CCN(c4cccc(C)c4C)CC3)cc2nc1CC,6.31µM!,–,–,–,–
CCCOc1ccc(Cc2nn[nH]n2)cc1,–,–,50µM,–,–
CNC(=O)c1ccc(Nc2nc(-c3ccccc3)nc3ccccc23)cc1,–,–,50µM,–,–
CCN(CC)CCC/C(=N\O)C(O)(c1ccccc1)c1ccccc1,–,–,?,–,–
COc1ccc2c(c1)C(NC(C)=O)C(=O)N2CCc1ccccc1 (centres undefined),–,–,–,–,–
CCOC(=O)N1CCN(C(=O)CSc2ccc(-c3ccccc3OC)nn2)CC1,–,–,–,–,–
CCN(CC)CCOC(=O)[C@@H](Cc1cccc2ccccc12)C[C@@H]1CCCO1,–,·,–[21.5 µM],·,·
Cc1ccc(Cc2nc3ccccc3[nH]2)cc1,–,–,–,–,–
SMILES,GLS inhibitor,HP1b chromo inh,G9a block,BAZ2B inh,JMJD2A Tudor inh
O=C(Oc1cccc(Oc2ccccc2)c1)N1CCOCC1,–,–,–,–,–
CC1CN(C(=O)c2nn(C)cc2[N+](=O)[O-])CC(C)O1 (centres undefined),–,–,–,–,–[11.4 µM]
COc1ccc(C(=O)Nc2nc3ccccc3[nH]2)cc1S(=O)(=O)N1CCOCC1,–,–,–,?,–
O=C(OCc1cccc(C(F)(F)F)c1)c1ccc(-c2nnn(Cc3ccc(F)cc3)n2)cc1,–,–,–,–,–
Fc1ccc(NC(=S)N/N=C/c2cccc(Br)c2)c(F)c1,–,–,–,–,–
Cc1ccc(C(=O)O)cc1-c1ccc(/C=C2/NC(=O)N(c3ccccc3)C2=O)o1,?,?,10µM,31.6µM,50.1µM

# Assay outcomes (PubChem)
